From PubChem BioAssay AID2314 (National Center for Advancing Translational Sciences (NCATS), 2010)
The campaign covered roughly 300,000 compounds. About 37,000 (12%) were called active. No stated cut-off is given here; in the data, active means max response mostly above about 13% (no sharp cut-off); inactive means mostly below about 14%. What follows is part of a selection rich in actives, with near analogues and random picks from the rest.

Assay: Cycloheximide Counterscreen for Small Molecule Inhibitors of Shiga Toxin; further: read at 38.3 µM for the half of the compounds with a filed dose; 0% is about no effect
Conditions: cell reporter, cycloheximide protein synthesis inhibition counterscreen; active compounds read high

Row | Structure (SMILES) | max response
1 | CCc1ccccc1N(CC(=O)NCC1CCCO1)C(=O)CCC(=O)Nc1nccs1 (stereo unspecified) | -4.73% (inactive)
2 | Cc1cccc(NC(=S)Nc2ccc(Cl)c(Cl)c2)c1 | -1.87% (inactive)
3 | COc1ccc(-c2csc(Nc3ccccn3)n2)cc1 | 40.4% (active)
4 | CC(=O)Nc1ccc(N2C(=O)CC(Sc3nccc(C)n3)C2=O)cc1 (stereo unspecified) | -0.348% (inactive)
5 | O=C(NCCCCc1ccccc1)C1CC(c2ccc([N+](=O)[O-])cc2)=NO1 (stereo unspecified) | 1.79% (inactive)
6 | CC(C)(C)c1ccc(CN2C(=O)c3ccccc3S2(=O)=O)cc1 | 17.5% (active)
7 | CC(=O)Nc1ccc(NC(=O)CSc2ncnc3c2cnn3Cc2ccccc2)cc1 | 6% (inactive)
8 | COc1ccccc1NC(=O)C(C)OC(=O)CC1CCCC1 (stereo unspecified) | 0.793% (inactive)
9 | O=C(O)c1ccc(/C=N/Nc2nc(N3CCCCC3)nc(N3CCCCC3)n2)cc1 | -2.21% (inactive)
10 | CCO[C@@H]1OC(C(=O)NC2CC2)=C[C@H](C)[C@H]1CCCO | -1.17% (inactive)
11 | Cc1ccc(S(=O)(=O)N(C)C)cc1NC(=O)C1Cc2ccccc2CN1C(=O)c1ccco1 (stereo unspecified) | -2.92% (inactive)
12 | OC(CNCC1CCCO1)Cn1c2ccc(Br)cc2c2cc(Br)ccc21 (stereo unspecified) | -6.3% (inactive)
13 | CC(C)OCCCNC(=O)c1ccc(C2SCC(=O)N2Cc2ccco2)cc1 (stereo unspecified) | -3.14% (inactive)
14 | COC(=O)CC1=NN(c2ccccc2)C(=O)C1 | -2% (inactive)
15 | CCCOc1ccc(Cc2c(Cl)nc(SC)nc2NC)cc1 | -0.737% (inactive)
16 | COc1cc(NC(=O)C2CC(c3ccccc3O)=NO2)c(OC)cc1Cl (stereo unspecified) | -1.7% (inactive)
17 | c1ccc2cc3[nH]c(CN4CCCCC4)nc3cc2c1 | 31.1% (inactive)
18 | Cc1nn(-c2ccccc2)c(C)c1C(=O)OCC(=O)NC(=O)NC1CCCCC1 | 2.3% (inactive)
19 | COc1ccc(CC(=O)NCc2nnc(SCC(=O)Nc3ncc(C)s3)n2C)cc1 | 3.99% (inactive)
20 | Cc1ccc2nc(-c3ccncc3)cc(C(=O)Nc3ccc(OC(F)F)cc3)c2c1 | -4.25% (inactive)
21 | COc1ccc(NC(=O)CN(C)C(=O)CNC(=O)C2CCCCC2)cc1 | 4.44% (inactive)
22 | O=C(CCN1C(=O)c2ccccc2C1=O)NCCCn1ccnc1 | 4.07% (inactive)

Row | Structure (SMILES) | max response
23 | Cc1ccc(C(=O)Cc2nnc(C)s2)cc1 | 43.7% (active)
24 | O=C(NCC(=O)N(c1ccccc1)C(C(=O)NCC1CCCO1)c1ccccc1)c1cccs1 (stereo unspecified) | -2% (inactive)
25 | OC(COc1ccc2ccccc2c1)Cn1cncn1 (stereo unspecified) | 8.69% (inactive)
26 | COc1ccc(NC(=O)CN(C)S(=O)(=O)c2ccccc2)cc1OC | -1.84% (inactive)
27 | CC(O)c1ccc(OCCN(C)c2ccccn2)cc1 (stereo unspecified) | 55.9% (active)
28 | COC(=O)c1c(NC(=O)c2cccs2)sc2c1CCCC2 | 9.75% (inactive)
29 | Cc1cccc(OCc2ccc(C(=O)Nc3ccc(F)cc3)cc2)c1 | -3.2% (inactive)
30 | CCC(=O)Nc1ccc2nn(-c3ccc(F)cc3)nc2c1 | 48.7% (active)
31 | CC1(C)Oc2ccc3ccc(=O)oc3c2/C(=N/O)C1=O | 7.27% (inactive)
32 | CCOC(=O)CSC1=N/C(=C/c2ccc(-n3cncn3)cc2)C(=O)N1C(C)=O | -4.18% (inactive)
33 | CC(C)(C)c1nc2ccccc2c(=O)n1N1C(=O)c2ccccc2C1=O | -2.32% (inactive)
34 | CCOC(=O)c1sc(/N=C/C2=C(O)CC(C)(C)CC2=O)c(C(=O)OCC)c1C | 65.5% (active)
35 | COc1ccc(N(C(=O)c2snc(C(N)=O)c2N)C(C(=O)NC2CCCC2)c2ccc(C)o2)c(OC)c1 (stereo unspecified) | -6.04% (inactive)
36 | Cc1nnc2n1N=C(c1ccccc1)CS2 | -4.21% (inactive)
37 | COc1cc(OC)cc(C(=O)Nc2ccc(S(=O)(=O)Nc3cc(C)on3)cc2)c1 | -4.87% (inactive)
38 | CCN(CC(=O)NCCCN1CCOCC1)S(=O)(=O)c1cc(Cl)ccc1Cl | 5.99% (inactive)
39 | COc1cc(CN2CCC(C(N)=O)CC2)ccc1OCc1ccccc1 | 34.9% (active)
40 | Cc1ccc(N=Nc2c(C)[nH]n(-c3ccccc3)c2=O)cc1 | 7.15% (inactive)
41 | C[C@H](NC(=O)C1CC(=O)N(c2ccc3c(c2)OCO3)C1)C(=O)NCc1ccco1 (stereo partly specified) | 1.48% (inactive)
42 | O=S(=O)(NCc1ccc(Cl)cc1Cl)c1cccs1 | 14.3% (active)
43 | O=C(CCc1ccccc1)NCc1cccnc1 | 1.47% (inactive)
44 | Cc1cc(/C=N/n2cnnc2)c(C)n1-c1cccc(C(=O)O)c1 | 4.01% (inactive)

Row | Structure (SMILES) | max response
45 | CCCCC(=O)NCc1ccc(F)cc1 | -4.14% (inactive)
46 | Cc1ccc(C)c(NC(=O)CCC(=O)NNC(=O)c2cccs2)c1 | 5.25% (inactive)
47 | COc1ccccc1C(=O)N/C(=C/c1ccco1)C(=O)Nc1ccc(C(=O)O)cc1 | -3.58% (inactive)
48 | Cc1cc(NC(=O)c2ccco2)c(=O)n(Cc2c(F)cccc2Cl)c1 | -2.05% (inactive)
49 | CC(CC(=O)O)CC(=O)NNC(=O)c1cccc(Br)c1 (stereo unspecified) | -1.69% (inactive)
50 | COCCN(CCOC)S(=O)(=O)c1ccc(/C(O)=C(\C#N)c2nc3ccccc3[nH]2)cc1 | 12.2% (active)
51 | CCOc1cccc(/C(O)=C2/C(=O)C(=O)N(CCOC)C2c2ccncc2)c1 (stereo unspecified) | 3.2% (inactive)
52 | Cc1ccc(-n2c(SCC(=O)Nc3ccc4c(c3)OCO4)nnc2-c2ccoc2C)cc1 | -6.42% (inactive)
53 | O=C(Cn1c(-c2cncs2)nc2ccccc21)NC1CCCC1 | -2.22% (inactive)
54 | O=C(COc1ccccc1)N1CCc2ccccc2C1 | 28.7% (active)
55 | N#Cc1c(-c2ccccc2)nc(SCc2ccc([N+](=O)[O-])cc2)[nH]c1=O | -1.84% (inactive)
56 | Cc1nc(-c2ccc(Cl)cc2)sc1C1(C)CC(c2ccccc2F)=NO1 (stereo unspecified) | 20.7% (active)
57 | Cc1ccc(CS(=O)Cc2ccc(C(=O)N3CCOCC3)o2)cc1 (stereo unspecified) | 0.901% (inactive)
58 | CN(CC(=O)N1CCN(c2ccccc2)CC1)S(=O)(=O)c1cccs1 | 29% (active)
59 | COc1ccc(N2CC(C(=O)N[C@@H](C)C(=O)N3CCCCC3)CC2=O)cc1 (stereo partly specified) | -0.721% (inactive)
60 | CCN1C(=S)N[C@@H](c2cccc(C(F)(F)F)c2)C(C(=O)OC)=C1C | -8.93% (inactive)
61 | CCOCC(=O)NCc1ccc2c(c1)cc(C)n2C | 0.782% (inactive)
62 | O=C(Nc1ccc2c(c1)OCCO2)c1cnccn1 | 33% (inactive)
63 | COc1ccc(C(=O)NNC(=O)c2cc(C)[nH]n2)cc1 | 3.07% (inactive)
64 | O=C(NCc1ccccn1)c1cc2ccccc2oc1=O | 36% (active)
65 | COc1cc(/C=C2/C(=O)ON=C2C)ccc1OCc1cccc(F)c1 | 27.9% (inactive)
66 | O=C(/C=C/c1ccc(Cl)cc1Cl)NCc1ccco1 | 34.8% (active)
